# Measured values from PubChem BioAssay (NCI).
# The panel holds about 83,000 compounds, 20% with a hit somewhere; the sample as a whole holds those more often.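 Single-dose data. Exposure time 48 hours. Values below 10 considered active.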 Values without a mark were called inactive. Calls of active or inactive are those of the source. Starred links: 1 amine or outer side, 2 acyl side, 3 side chain; linkers in the order of their positions; H or OH if unused. Positions of bridges follow the written chain, without caps; N, C: chain ends. Non-standard residues stand in square brackets, D forms with d. Residues, ends and D or L forms follow the SMILES beside them. Chains are numbered I, II in the order given. Actinocin(9to1) = Cc1c2oc3c(C)ccc(C(=O)[*:1])c3nc-2c(C(=O)[*:2])c(N)c1=O; aThr = C[C@H](O)[C@H](N)C(=O)O; NMeV = CN[C@H](C(=O)O)C(C)C; Sar = CNCC(=O)O
# Experiments:
# Test in all cases: NCI-60 one-dose screen, 48 h (100 = growth as untreated, 0 = no growth, -100 = all killed)
# NCI-H23 lung = test system: NCI-H23 lung
# NCI-H226 lung = test system: NCI-H226 lung
# NCI-H322M lung = test system: NCI-H322M lung
# HOP-62 NSCLC = test system: HOP-62 NSCLC
# NCI-H460 lung = test system: NCI-H460 lung
# NCI-H522 lung = test system: NCI-H522 lung
# A549/ATCC NSCLC = test system: A549/ATCC NSCLC
# 786-0 renal = test system: 786-0 renal
# DU-145 prostate = test system: DU-145 prostate
# K-562 leukemia = test system: K-562 leukemia
# MDA-MB-231 breast = test system: MDA-MB-231 breast
# SF-268 CNS = test system: SF-268 CNS
# SF-295 CNS = test system: SF-295 CNS
# SF-539 CNS = test system: SF-539 CNS
# UACC-257 melanoma = test system: UACC-257 melanoma
# M14 melanoma = conditions: 10 µM
# HCT-15 colon = test system: HCT-15 colon
# HOP-92 NSCLC = test system: HOP-92 NSCLC
# MALME-3M melanoma = test system: MALME-3M melanoma
# RXF 393 renal = test system: RXF 393 renal
smiles,measurement,setting,value
Cc1cnc(/C=N\NC(N)=S)c2cccc(N)c12,growth,NCI-H23 lung; 10 µM,7.29% (active)
same,growth,NCI-H226 lung; 10 µM,4.78% (active)
same,growth,NCI-H322M lung; 10 µM,-21.9% (active)
same,growth,HOP-62 NSCLC; 10 µM,11.3%
same,growth,NCI-H460 lung; 10 µM,1.79% (active)
same,growth,NCI-H522 lung; 10 µM,-1.74% (active)
same,growth,A549/ATCC NSCLC; 10 µM,11.6%
same,growth,786-0 renal; 10 µM,6.81% (active)
same,growth,DU-145 prostate; 10 µM,-15.6% (active)
same,growth,K-562 leukemia; 10 µM,30.6%
same,growth,MDA-MB-231 breast; 10 µM,34.2%
same,growth,SF-268 CNS; 10 µM,2.26% (active)
same,growth,SF-295 CNS; 10 µM,-29.9% (active)
same,growth,SF-539 CNS; 10 µM,-47.9% (active)
same,growth,UACC-257 melanoma; 10 µM,-30.6% (active)
same,growth,M14 melanoma,-24.7% (active)
same,growth,HCT-15 colon; 10 µM,24.9%
Cc1cc(NCCCN(C)C)c2ccc3c(ccc4c(NCCCN(C)C)cc(C)nc43)c2n1,growth,NCI-H23 lung; 10 µM,-45.2% (active)
same,growth,NCI-H226 lung; 10 µM,-56.6% (active)
same,growth,NCI-H322M lung; 10 µM,-40.7% (active)
same,growth,HOP-62 NSCLC; 10 µM,-22.3% (active)
same,growth,NCI-H460 lung; 10 µM,-77.7% (active)
same,growth,HOP-92 NSCLC; 10 µM,-51.2% (active)
same,growth,NCI-H522 lung; 10 µM,-72.8% (active)
same,growth,A549/ATCC NSCLC; 10 µM,-22.4% (active)
same,growth,786-0 renal; 10 µM,-35.2% (active)
same,growth,DU-145 prostate; 10 µM,-92.6% (active)
same,growth,K-562 leukemia; 10 µM,-52.9% (active)
same,growth,MALME-3M melanoma; 10 µM,-89.2% (active)
same,growth,MDA-MB-231 breast; 10 µM,-77.4% (active)
same,growth,RXF 393 renal; 10 µM,-83.4% (active)
same,growth,SF-268 CNS; 10 µM,-86.1% (active)
same,growth,SF-295 CNS; 10 µM,-76.2% (active)
same,growth,SF-539 CNS; 10 µM,-96% (active)
same,growth,UACC-257 melanoma; 10 µM,-51.6% (active)
same,growth,M14 melanoma,-82.9% (active)
same,growth,HCT-15 colon; 10 µM,-34.6% (active)
O=C(/C(=C/c1ccccc1)CBr)c1ccccc1,growth,NCI-H23 lung; 10 µM,73.1%
same,growth,NCI-H226 lung; 10 µM,93%
same,growth,NCI-H322M lung; 10 µM,90.4%
same,growth,HOP-62 NSCLC; 10 µM,109%
same,growth,NCI-H460 lung; 10 µM,86.4%
same,growth,HOP-92 NSCLC; 10 µM,86.3%
same,growth,NCI-H522 lung; 10 µM,55.8%
same,growth,A549/ATCC NSCLC; 10 µM,90.1%
same,growth,786-0 renal; 10 µM,94.5%
same,growth,DU-145 prostate; 10 µM,87.6%
same,growth,K-562 leukemia; 10 µM,9.75% (active)
same,growth,MALME-3M melanoma; 10 µM,77.5%
same,growth,MDA-MB-231 breast; 10 µM,58.3%
same,growth,RXF 393 renal; 10 µM,71.7%
same,growth,SF-268 CNS; 10 µM,84.4%
same,growth,SF-295 CNS; 10 µM,95.1%
same,growth,SF-539 CNS; 10 µM,82.7%
same,growth,UACC-257 melanoma; 10 µM,73.9%
same,growth,M14 melanoma,65.8%
same,growth,HCT-15 colon; 10 µM,47%
CN(C)CCC(=O)c1c[nH]c2ccccc12,growth,NCI-H23 lung; 10 µM,110%
same,growth,NCI-H226 lung; 10 µM,105%
same,growth,NCI-H322M lung; 10 µM,94%
same,growth,HOP-62 NSCLC; 10 µM,94.4%
same,growth,NCI-H460 lung; 10 µM,113%
same,growth,NCI-H522 lung; 10 µM,91.8%
same,growth,A549/ATCC NSCLC; 10 µM,110%
same,growth,786-0 renal; 10 µM,98.8%
same,growth,DU-145 prostate; 10 µM,111%
same,growth,MALME-3M melanoma; 10 µM,105%
same,growth,MDA-MB-231 breast; 10 µM,115%
same,growth,RXF 393 renal; 10 µM,126%
same,growth,SF-268 CNS; 10 µM,115%
same,growth,SF-295 CNS; 10 µM,99.7%
same,growth,SF-539 CNS; 10 µM,103%
same,growth,UACC-257 melanoma; 10 µM,115%
same,growth,M14 melanoma,101%
same,growth,HCT-15 colon; 10 µM,110%
CCCCCCCCCCCCCCCCCN,growth,NCI-H23 lung; 10 µM,106%
same,growth,NCI-H226 lung; 10 µM,111%
same,growth,NCI-H322M lung; 10 µM,110%
same,growth,HOP-62 NSCLC; 10 µM,87.7%
same,growth,NCI-H460 lung; 10 µM,102%
same,growth,HOP-92 NSCLC; 10 µM,67%
same,growth,NCI-H522 lung; 10 µM,101%
same,growth,A549/ATCC NSCLC; 10 µM,105%
same,growth,786-0 renal; 10 µM,105%
same,growth,DU-145 prostate; 10 µM,114%
same,growth,K-562 leukemia; 10 µM,103%
same,growth,MALME-3M melanoma; 10 µM,98%
same,growth,MDA-MB-231 breast; 10 µM,93%
same,growth,RXF 393 renal; 10 µM,98.7%
same,growth,SF-268 CNS; 10 µM,113%
same,growth,SF-295 CNS; 10 µM,99.1%
same,growth,SF-539 CNS; 10 µM,94.2%
same,growth,UACC-257 melanoma; 10 µM,99.2%
same,growth,M14 melanoma,104%
same,growth,HCT-15 colon; 10 µM,104%
"Cc1c2oc3c(C)ccc(C(=O)N[C@@H]4C(=O)N[C@H](C(C)C)C(=O)N5CCC[C@H]5C(=O)N(C)CC(=O)N(C)[C@@H](C(C)C)C(=O)O[C@H]4C)c3nc-2c(C(=O)N[C@@H]2C(=O)N[C@H](C(C)C)C(=O)N3CCC[C@H]3C(=O)N(C)CC(=O)N(C)[C@@H](C(C)C)C(=O)O[C@H]2C)c(N)c1=O (I: [aThr][dV]P[Sar][NMeV] / II: [aThr][dV]P[Sar][NMeV]; ester I:1-I:C, II:1-II:C; linker I:N-II:N via Actinocin(9to1))",growth,NCI-H23 lung; 0.0025 µM,53.2%
same,growth,NCI-H23 lung; 10 µM,-50.9% (active)
same,growth,NCI-H226 lung; 0.0025 µM,57.3%
same,growth,NCI-H226 lung; 10 µM,-12.4% (active)
same,growth,NCI-H322M lung; 0.0025 µM,64.7%
same,growth,NCI-H322M lung; 10 µM,7.68% (active)
same,growth,HOP-62 NSCLC; 0.0025 µM,41.2%
same,growth,HOP-62 NSCLC; 10 µM,-16.9% (active)
same,growth,NCI-H460 lung; 0.0025 µM,16.7%
same,growth,NCI-H460 lung; 10 µM,-22.4% (active)
same,growth,HOP-92 NSCLC; 0.0025 µM,50.7%
same,growth,HOP-92 NSCLC; 10 µM,-16.3% (active)
same,growth,NCI-H522 lung; 0.0025 µM,33.9%
same,growth,NCI-H522 lung; 10 µM,-38.4% (active)
same,growth,A549/ATCC NSCLC; 0.0025 µM,36.8%
same,growth,A549/ATCC NSCLC; 10 µM,-38.9% (active)
same,growth,786-0 renal; 0.0025 µM,41.8%
same,growth,786-0 renal; 10 µM,-3.24% (active)
same,growth,DU-145 prostate; 0.0025 µM,41.6%
same,growth,DU-145 prostate; 10 µM,-30.5% (active)
same,growth,K-562 leukemia; 0.0025 µM,18.8%
same,growth,K-562 leukemia; 10 µM,0.49% (active)
same,growth,MALME-3M melanoma; 0.0025 µM,66.3%
same,growth,MALME-3M melanoma; 10 µM,-61.4% (active)
same,growth,MDA-MB-231 breast; 0.0025 µM,64.2%
same,growth,MDA-MB-231 breast; 10 µM,-2.13% (active)
same,growth,RXF 393 renal; 0.0025 µM,31.1%
same,growth,RXF 393 renal; 10 µM,-45.9% (active)
same,growth,SF-268 CNS; 0.0025 µM,46.1%
same,growth,SF-268 CNS; 10 µM,-9.34% (active)
same,growth,SF-295 CNS; 0.0025 µM,62.4%
same,growth,SF-295 CNS; 10 µM,-8.12% (active)
same,growth,SF-539 CNS; 0.0025 µM,25.5%
same,growth,SF-539 CNS; 10 µM,-54.7% (active)
same,growth,UACC-257 melanoma; 0.0025 µM,30.6%
same,growth,UACC-257 melanoma; 10 µM,-29.8% (active)
same,growth,HCT-15 colon; 0.0025 µM,74.4%
same,growth,HCT-15 colon; 10 µM,2.4% (active)
S=c1[nH]nc(Cc2ccccc2)c(=S)[nH]1,growth,NCI-H23 lung; 10 µM,92.5%
same,growth,NCI-H226 lung; 10 µM,103%
same,growth,NCI-H322M lung; 10 µM,97.7%
same,growth,HOP-62 NSCLC; 10 µM,97.7%
same,growth,NCI-H460 lung; 10 µM,104%
same,growth,HOP-92 NSCLC; 10 µM,100%
same,growth,NCI-H522 lung; 10 µM,88%
same,growth,A549/ATCC NSCLC; 10 µM,94.7%
same,growth,786-0 renal; 10 µM,106%
same,growth,DU-145 prostate; 10 µM,100%
same,growth,K-562 leukemia; 10 µM,94.6%
same,growth,MALME-3M melanoma; 10 µM,98.3%
same,growth,MDA-MB-231 breast; 10 µM,113%
same,growth,RXF 393 renal; 10 µM,103%
same,growth,SF-268 CNS; 10 µM,90.3%
same,growth,SF-295 CNS; 10 µM,99.8%
same,growth,SF-539 CNS; 10 µM,102%
same,growth,UACC-257 melanoma; 10 µM,102%
same,growth,M14 melanoma,101%
same,growth,HCT-15 colon; 10 µM,102%
CSc1ccc2c(c1)C(N1CCN(C)CC1)Cc1ccccc1S2 (stereo not drawn),growth,NCI-H23 lung; 10 µM,56%
same,growth,NCI-H226 lung; 10 µM,55.3%
same,growth,NCI-H460 lung; 10 µM,29%
same,growth,HOP-92 NSCLC; 10 µM,5.58% (active)
same,growth,A549/ATCC NSCLC; 10 µM,52.7%
same,growth,786-0 renal; 10 µM,53.6%
same,growth,DU-145 prostate; 10 µM,34%
same,growth,MALME-3M melanoma; 10 µM,-46.6% (active)
same,growth,MDA-MB-231 breast; 10 µM,-11.6% (active)
same,growth,RXF 393 renal; 10 µM,25.1%
same,growth,SF-268 CNS; 10 µM,36.7%
same,growth,SF-295 CNS; 10 µM,44.1%
same,growth,SF-539 CNS; 10 µM,60.1%
same,growth,UACC-257 melanoma; 10 µM,-61.6% (active)
same,growth,HCT-15 colon; 10 µM,10.3%
